Data reported in PubChem BioAssay.
Active and inactive are the calls of the source.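 How the source made its calls, unless noted: active means compounds lowering colon cancer cell viability after pretreatment blocking the GSK3B kinase; inactive means the rest.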

Test: growth inhibition of GSK3B-pretreated HCT116 cells – cell-based, CellTiter-Glo, 0.2 to 20 µM (AID 1117336)
Conditions: HCT116 viability after GSK3B inhibitor, at 20 µM, stronger effect = higher value

Question: For `CNNCc1ccc(C(=O)NC(C)C)cc1`, which viability decrease is on record?
Answer: Its viability decrease is -8.6% (inactive).

Question: Which viability decrease does the source give for `Nc1nc2c(ncn2CCC(CO)CO)c(=O)[nH]1` here?
Answer: Its viability decrease is 0.03% (inactive).

Question: For `O=C1CC2(CCCC2)CC(=O)N1CCNCC1COc2ccccc2O1` (stereo unspecified), which viability decrease is on record?
Answer: Its viability decrease is -32% (inactive).

Question: With `Cn1nnc2c(C(N)=O)ncn2c1=O` as the compound, how does the viability decrease read?
Answer: Its viability decrease is -10.2% (inactive).

Question: With `O=C1[C@H]2CCCC[C@H]2C(=O)N1CCCCN1CCN(c2nsc3ccccc23)CC1` as the compound, how does the viability decrease read?
Answer: The viability decrease was 70.3% (active).

Question: Which viability decrease does the source give for `O=C(O)CCNC(=O)c1ccc(N=Nc2ccc(O)c(C(=O)O)c2)cc1` here?
Answer: The viability decrease was 5.2% (inactive).

Question: For `CC(Oc1c(Cl)cccc1Cl)C1=NCCN1` (stereo unspecified), which viability decrease is on record?
Answer: Its viability decrease is -16.2% (inactive).

Question: With `CN1CCN(C2=Nc3cc(F)ccc3Cc3ccccc32)CC1` as the compound, how does the viability decrease read?
Answer: The viability decrease was 12.5% (inactive).

Question: For `COC(=O)C1=C(C)NC(C)=C(C(=O)OC(C)C)C1c1cccc2nonc12` (stereo unspecified), which viability decrease is on record?
Answer: Its viability decrease is -4.5% (inactive).

Question: For `CCOc1cc(N)c(Cl)cc1C(=O)NCC1CN(Cc2ccc(F)cc2)CCO1` (stereo unspecified), which viability decrease is on record?
Answer: Its viability decrease is 71.6% (active).

Question: With `O=c1c(-c2ccccc2)c1-c1ccccc1` as the compound, how does the viability decrease read?
Answer: The viability decrease was 41.9% (inactive).

Question: For `O=C1Nc2ccc(Cl)cc2[C@@](C#CC2CC2)(C(F)(F)F)O1`, which viability decrease is on record?
Answer: The viability decrease was 86.5% (active).

Question: For `Nc1nc(N)nc(-c2cc(Cl)ccc2Cl)n1`, which viability decrease is on record?
Answer: Its viability decrease is 20.3% (inactive).

Question: Which viability decrease does the source give for `OCCOCCN1CCN(C2=Nc3ccccc3Sc3ccccc32)CC1` here?
Answer: Its viability decrease is -12.8% (inactive).

Question: For `CC(=O)Nc1ccc(CC(=O)O)cc1`, which viability decrease is on record?
Answer: The viability decrease was -4.5% (inactive).

Question: With `O=c1[nH]cnc2c1ncn2[C@H]1CC[C@@H](CO)O1` as the compound, how does the viability decrease read?
Answer: Its viability decrease is -9% (inactive).

Question: With `COC(=O)C1=C(C)NC(C)=C(C(=O)O[C@@H]2CCCN(Cc3ccccc3)C2)[C@@H]1c1cccc([N+](=O)[O-])c1` as the compound, how does the viability decrease read?
Answer: Its viability decrease is 110% (active).

Question: With `Cc1c(O)cccc1C(=O)N[C@@H](CSc1ccccc1)[C@H](O)CN1C[C@H]2CCCC[C@H]2C[C@H]1C(=O)NC(C)(C)C` as the compound, how does the viability decrease read?
Answer: The viability decrease was 117% (active).

Question: For `CCc1nn(CCCN2CCN(c3cccc(Cl)c3)CC2)c(=O)n1CCOc1ccccc1`, which viability decrease is on record?
Answer: Its viability decrease is 67.2% (active).

Question: Which viability decrease does the source give for `Nc1[nH]c(=O)ncc1F` here?
Answer: The viability decrease was -5.1% (inactive).

Question: Which viability decrease does the source give for `O=C1CCc2ccc(OCCCCN3CCN(c4cccc(Cl)c4Cl)CC3)cc2N1` here?
Answer: Its viability decrease is 95% (active).

Question: For `COc1cc(C(=O)NC2CCCNC2)cc(OC)c1OC` (stereo unspecified), which viability decrease is on record?
Answer: Its viability decrease is -5.2% (inactive).

Question: Which viability decrease does the source give for `COc1ccc(C(=O)NCc2ccc(OCCN(C)C)cc2)cc1OC` here?
Answer: Its viability decrease is -2.9% (inactive).

Question: For `COCc1c(C(C)C)nc(C(C)C)c(/C=C/[C@@H](O)C[C@@H](O)CC(=O)O)c1-c1ccc(F)cc1`, which viability decrease is on record?
Answer: The viability decrease was 107% (active).

Question: For `CC(C)(C)C(O)/C=C/c1ccc2c(c1)OCO2` (stereo unspecified), which viability decrease is on record?
Answer: Its viability decrease is -4.45% (inactive).

Question: With `Cc1ccnc2c1NC(=O)c1cccnc1N2C1CC1` as the compound, how does the viability decrease read?
Answer: The viability decrease was -14.3% (inactive).

Question: Which viability decrease does the source give for `CCOc1cc(CC(=O)N[C@@H](CC(C)C)c2ccccc2N2CCCCC2)ccc1C(=O)O` here?
Answer: Its viability decrease is 70.5% (active).

Question: With `Nc1c2c(nc3c1CCC3)CCCC2` as the compound, how does the viability decrease read?
Answer: The viability decrease was -1.35% (inactive).

Question: With `CCOC(=O)OC(C)OC1=C(C(=O)Nc2ccccn2)N(C)S(=O)(=O)c2ccccc21` (stereo unspecified) as the compound, how does the viability decrease read?
Answer: The viability decrease was 5.8% (inactive).

Question: Which viability decrease does the source give for `CN1CCN(c2c(F)cc3c(=O)c(C(=O)O)cn4c3c2SCC4)CC1` here?
Answer: Its viability decrease is 19.8% (inactive).

Question: For `Cc1nc2n(c(=O)c1CCN1CCC(c3noc4cc(F)ccc34)CC1)CCCC2`, which viability decrease is on record?
Answer: The viability decrease was 5.9% (inactive).

Question: For `O=C(O)/C=C/c1ccc(Cn2ccnc2)cc1`, which viability decrease is on record?
Answer: The viability decrease was -15.3% (inactive).

Question: Which viability decrease does the source give for `O=C(NCCO[N+](=O)[O-])c1cccnc1` here?
Answer: The viability decrease was -0.2% (inactive).

Question: With `Cc1nc2ccc(CN(C)c3ccc(C(=O)N[C@@H](CCC(=O)O)C(=O)O)s3)cc2c(=O)[nH]1` as the compound, how does the viability decrease read?
Answer: Its viability decrease is 83.7% (active).

Question: For `CCCN1CCCC[C@H]1C(=O)Nc1c(C)cccc1C`, which viability decrease is on record?
Answer: Its viability decrease is -8% (inactive).

Question: With `COc1cc2c(cc1OC)C(=O)C(CC1CCN(Cc3ccccc3)CC1)C2` (stereo unspecified) as the compound, how does the viability decrease read?
Answer: Its viability decrease is 22.6% (inactive).

Question: Which viability decrease does the source give for `N#Cc1ccc(C(c2ccc(C#N)cc2)n2cncn2)cc1` here?
Answer: Its viability decrease is -9.1% (inactive).

Question: With `Cc1[nH]cnc1CN1CCc2c(c3ccccc3n2C)C1=O` as the compound, how does the viability decrease read?
Answer: Its viability decrease is 10.2% (inactive).

Test: inhibition of endothelial tube formation, primary screen, imaging, VEGF stimulated, CD31 staining, tube area, NPC library (AID 1117340;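 active means compound that reduces growth-factor-driven endothelial tube area in a mixed cell culture, no cutoff stated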)
Conditions: VEGF-stimulated ADSC/ECFC co-culture, at 10 µM, stronger effect = higher value

Question: Which tube area decrease does the source give for `CNNCc1ccc(C(=O)NC(C)C)cc1` here?
Answer: The tube area decrease was 0.7% (inactive).

Question: For `Nc1nc2c(ncn2CCC(CO)CO)c(=O)[nH]1`, which tube area decrease is on record?
Answer: The tube area decrease was 11.3% (inactive).

Question: Which tube area decrease does the source give for `O=C1CC2(CCCC2)CC(=O)N1CCNCC1COc2ccccc2O1` (stereo unspecified) here?
Answer: The tube area decrease was -4.9% (inactive).

Question: For `Cn1nnc2c(C(N)=O)ncn2c1=O`, which tube area decrease is on record?
Answer: Its tube area decrease is 26.7% (inactive).

Question: Which tube area decrease does the source give for `O=C1[C@H]2CCCC[C@H]2C(=O)N1CCCCN1CCN(c2nsc3ccccc23)CC1` here?
Answer: Its tube area decrease is 25.8% (inactive).

Question: Which tube area decrease does the source give for `O=C(O)CCNC(=O)c1ccc(N=Nc2ccc(O)c(C(=O)O)c2)cc1` here?
Answer: The tube area decrease was 11.5% (inactive).

Question: For `CC(Oc1c(Cl)cccc1Cl)C1=NCCN1` (stereo unspecified), which tube area decrease is on record?
Answer: Its tube area decrease is -28.5% (inactive).

Question: Which tube area decrease does the source give for `CN1CCN(C2=Nc3cc(F)ccc3Cc3ccccc32)CC1` here?
Answer: The tube area decrease was 13% (inactive).

Question: With `COC(=O)C1=C(C)NC(C)=C(C(=O)OC(C)C)C1c1cccc2nonc12` (stereo unspecified) as the compound, how does the tube area decrease read?
Answer: The tube area decrease was 13.7% (inactive).

Question: Which tube area decrease does the source give for `CCOc1cc(N)c(Cl)cc1C(=O)NCC1CN(Cc2ccc(F)cc2)CCO1` (stereo unspecified) here?
Answer: Its tube area decrease is 5.1% (inactive).

Question: Which tube area decrease does the source give for `O=c1c(-c2ccccc2)c1-c1ccccc1` here?
Answer: Its tube area decrease is 103% (active).

Question: Which tube area decrease does the source give for `O=C1Nc2ccc(Cl)cc2[C@@](C#CC2CC2)(C(F)(F)F)O1` here?
Answer: Its tube area decrease is -16% (inactive).

Question: For `Nc1nc(N)nc(-c2cc(Cl)ccc2Cl)n1`, which tube area decrease is on record?
Answer: The tube area decrease was -11.3% (inactive).

Question: With `OCCOCCN1CCN(C2=Nc3ccccc3Sc3ccccc32)CC1` as the compound, how does the tube area decrease read?
Answer: Its tube area decrease is 18.9% (inactive).

Question: For `CC(=O)Nc1ccc(CC(=O)O)cc1`, which tube area decrease is on record?
Answer: Its tube area decrease is 12.1% (inactive).

Question: Which tube area decrease does the source give for `O=c1[nH]cnc2c1ncn2[C@H]1CC[C@@H](CO)O1` here?
Answer: The tube area decrease was -4.4% (inactive).

Question: Which tube area decrease does the source give for `COC(=O)C1=C(C)NC(C)=C(C(=O)O[C@@H]2CCCN(Cc3ccccc3)C2)[C@@H]1c1cccc([N+](=O)[O-])c1` here?
Answer: Its tube area decrease is 52.9% (active).

Question: Which tube area decrease does the source give for `Cc1c(O)cccc1C(=O)N[C@@H](CSc1ccccc1)[C@H](O)CN1C[C@H]2CCCC[C@H]2C[C@H]1C(=O)NC(C)(C)C` here?
Answer: Its tube area decrease is 67.1% (active).

Question: For `CCc1nn(CCCN2CCN(c3cccc(Cl)c3)CC2)c(=O)n1CCOc1ccccc1`, which tube area decrease is on record?
Answer: The tube area decrease was 30.7% (inactive).

Question: For `Nc1[nH]c(=O)ncc1F`, which tube area decrease is on record?
Answer: The tube area decrease was -15.9% (inactive).

Question: Which tube area decrease does the source give for `O=C1CCc2ccc(OCCCCN3CCN(c4cccc(Cl)c4Cl)CC3)cc2N1` here?
Answer: Its tube area decrease is 3.8% (inactive).

Question: Which tube area decrease does the source give for `COc1cc(C(=O)NC2CCCNC2)cc(OC)c1OC` (stereo unspecified) here?
Answer: The tube area decrease was 0.1% (inactive).

Question: For `COc1ccc(C(=O)NCc2ccc(OCCN(C)C)cc2)cc1OC`, which tube area decrease is on record?
Answer: Its tube area decrease is 4.2% (inactive).

Question: With `COCc1c(C(C)C)nc(C(C)C)c(/C=C/[C@@H](O)C[C@@H](O)CC(=O)O)c1-c1ccc(F)cc1` as the compound, how does the tube area decrease read?
Answer: Its tube area decrease is 107% (active).

Question: For `CC(C)(C)C(O)/C=C/c1ccc2c(c1)OCO2` (stereo unspecified), which tube area decrease is on record?
Answer: The tube area decrease was -6.4% (inactive).

Question: Which tube area decrease does the source give for `Cc1ccnc2c1NC(=O)c1cccnc1N2C1CC1` here?
Answer: Its tube area decrease is -6.9% (inactive).

Question: With `CCOc1cc(CC(=O)N[C@@H](CC(C)C)c2ccccc2N2CCCCC2)ccc1C(=O)O` as the compound, how does the tube area decrease read?
Answer: Its tube area decrease is -11.3% (inactive).

Question: With `Nc1c2c(nc3c1CCC3)CCCC2` as the compound, how does the tube area decrease read?
Answer: Its tube area decrease is 20.5% (inactive).

Question: For `CCOC(=O)OC(C)OC1=C(C(=O)Nc2ccccn2)N(C)S(=O)(=O)c2ccccc21` (stereo unspecified), which tube area decrease is on record?
Answer: Its tube area decrease is -1.1% (inactive).

Question: For `CN1CCN(c2c(F)cc3c(=O)c(C(=O)O)cn4c3c2SCC4)CC1`, which tube area decrease is on record?
Answer: The tube area decrease was -3.6% (inactive).

Question: For `Cc1nc2n(c(=O)c1CCN1CCC(c3noc4cc(F)ccc34)CC1)CCCC2`, which tube area decrease is on record?
Answer: The tube area decrease was 24.9% (inactive).

Question: For `O=C(O)/C=C/c1ccc(Cn2ccnc2)cc1`, which tube area decrease is on record?
Answer: The tube area decrease was 3% (inactive).

Question: With `O=C(NCCO[N+](=O)[O-])c1cccnc1` as the compound, how does the tube area decrease read?
Answer: The tube area decrease was -25.1% (inactive).

Question: Which tube area decrease does the source give for `Cc1nc2ccc(CN(C)c3ccc(C(=O)N[C@@H](CCC(=O)O)C(=O)O)s3)cc2c(=O)[nH]1` here?
Answer: Its tube area decrease is 62.5% (active).

Question: With `CCCN1CCCC[C@H]1C(=O)Nc1c(C)cccc1C` as the compound, how does the tube area decrease read?
Answer: The tube area decrease was -2.1% (inactive).

Question: Which tube area decrease does the source give for `COc1cc2c(cc1OC)C(=O)C(CC1CCN(Cc3ccccc3)CC1)C2` (stereo unspecified) here?
Answer: Its tube area decrease is 17.7% (inactive).

Question: For `N#Cc1ccc(C(c2ccc(C#N)cc2)n2cncn2)cc1`, which tube area decrease is on record?
Answer: The tube area decrease was -17.6% (inactive).

Question: For `Cc1[nH]cnc1CN1CCc2c(c3ccccc3n2C)C1=O`, which tube area decrease is on record?
Answer: The tube area decrease was 19.5% (inactive).
